Calls of active or inactive are those of the source.
Assays:
[1] = binders of probe aFSTL3 on microarray, primary screen, stem cell growth factor project, biochemical, small-molecule microarray, fluorescence 635/667 (AID 1064); settings: higher = more signal;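 further: measures binding of the biotinylated anti-FSTL3 antibody to printed compounds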
[2] = binders from COS7 lysate, DM2A8 probe, primary screen, torsin A project, cell lysate, small-molecule microarray, fluorescence 635/667 (AID 1065); settings: higher = more signal, COS7 lysate expressing mutant human TOR1A
[3] = binders of probe aFGF2 on microarray, primary screen, stem cell growth factor project, biochemical, small-molecule microarray, fluorescence 635/667 (AID 1067); settings: higher = more signal;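 further: measures binding of biotinylated aFGF2 protein to printed compounds on slides; z-score merges feature fluorescence and signal-to-noise across triplicate slides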
[4] = binders of probe aFGF10 on microarray, primary screen, stem cell growth factor project, biochemical, small-molecule microarray, fluorescence 635/667 (AID 1071); settings: higher = more signal;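 further: score merges 667 nm spot intensity and signal to noise from triplicate slides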
[5] = target: Neurogenic locus notch homolog protein 2 (Homo sapiens) (UniProt Q04721); assay: Notch2 binders on small-molecule microarrays, primary screen, biochemical, small-molecule microarray, 635 nm fluorescence, stem cell growth factors (AID 1073); settings: Notch2 binding, higher = more signal
[6] = target: Pro-neuregulin-1, membrane-bound isoform (Homo sapiens) (UniProt Q02297); assay: NRG1 binders on small-molecule microarrays, primary screen, psychiatric disease protein project, biochemical, small-molecule microarray, fluorescence 635/667 (AID 1075); settings: NRG1 binding, 635 nm fluorescence, higher = more signal;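 further: score combines 667 nm spot fluorescence with signal to noise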
Pro-neuregulin-1, membrane-bound isoform (Homo sapiens), sequence (Q02297 whole entry, looked up, the tested form may be a part, canonical isoform): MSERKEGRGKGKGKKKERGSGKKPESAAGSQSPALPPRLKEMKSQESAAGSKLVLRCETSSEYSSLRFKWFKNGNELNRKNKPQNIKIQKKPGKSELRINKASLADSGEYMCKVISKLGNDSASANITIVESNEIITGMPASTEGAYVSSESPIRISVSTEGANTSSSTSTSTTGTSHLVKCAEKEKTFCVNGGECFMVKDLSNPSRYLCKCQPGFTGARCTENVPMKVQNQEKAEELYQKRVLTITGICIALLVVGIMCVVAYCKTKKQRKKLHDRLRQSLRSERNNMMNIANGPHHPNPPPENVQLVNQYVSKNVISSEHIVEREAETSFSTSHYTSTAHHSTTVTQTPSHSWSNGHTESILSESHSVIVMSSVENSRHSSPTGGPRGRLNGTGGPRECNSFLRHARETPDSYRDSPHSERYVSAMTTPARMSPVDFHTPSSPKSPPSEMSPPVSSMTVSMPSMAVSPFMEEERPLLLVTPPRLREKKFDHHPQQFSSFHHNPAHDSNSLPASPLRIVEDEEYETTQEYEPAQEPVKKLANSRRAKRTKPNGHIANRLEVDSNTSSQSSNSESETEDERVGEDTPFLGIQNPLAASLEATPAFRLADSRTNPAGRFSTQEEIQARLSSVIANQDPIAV

[7] = tested on: Neuregulin-1 EGF-like domain; assay: binders of neuregulin-1 EGF-like domain, primary screen, biochemical, small-molecule microarray, 635 nm fluorescence (AID 1081); settings: small-molecule microarray binding, higher = more signal;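 further: binding of the protein to compounds printed on small-molecule microarray slides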
[8] = FRG1 promoter luciferase signal modulators, primary screen, FRG1 inhibition for FSHD, cell-based, C2C12 myotubes, firefly/Renilla luciferase, luminescence (AID 1084); settings: higher = more signal, called active from +8 up or from −8 down
[9] = binders of probe aFST on microarray, primary screen, stem cell growth factor project, biochemical, small-molecule microarray, fluorescence 635/667 (AID 1086); settings: higher = more signal;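 further: score merges 667 nm fluorescence with signal-to-noise of each printed compound spot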
[10] = binders of probe aHhip on microarray, primary screen, stem cell growth factor project, biochemical, small-molecule microarray, fluorescence 635/667 (AID 1087); settings: higher = more signal;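 further: score merges spot fluorescence at 667nm with spot signal to noise ratio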
[11] = tested on: PRMT1 (protein arginine N-methyltransferase 1); assay: PRMT1 binders on small-molecule microarrays, primary screen, biochemical, small-molecule microarray, 635 nm fluorescence (AID 1088); settings: small-molecule microarray binding, higher = more signal;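 further: binding of Prmt1 protein to compounds spotted on small-molecule microarray slides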
[12] = yeast growth modulation, basal conditions, primary screen, YJM789 clinical isolate, OD600, 24 h (AID 1089);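 further: growth of clinical yeast isolate S. cerevisiae YJM 789 seeded 1000 cells per well; test concentration not given here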; settings: S. cerevisiae YJM789 growth, higher = more signal, called active from +8 up or from −8 down
[13] = fission yeast growth modulation, primary screen, strain 972, OD600, 24 h, no modulator (AID 1090);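 further: basal condition with compound alone and no growth modifier present; test concentration not given here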; settings: S. pombe 972 growth, higher = more signal, called active from +8 up or from −8 down
[14] = S. cerevisiae growth modulation with rapamycin, primary screen, strain BY4716, OD600, 96 h (AID 1091); settings: higher = more signal, called active from +8 up or from −8 down; further: test concentration not given here
[15] = target: Torsin-1A-interacting protein 2 (Homo sapiens) (UniProt Q8NFQ8); assay: LULL1 binders on small-molecule microarray, primary screen, cell lysate, human LULL1 lysate, 635/667 nm fluorescence (AID 1092); settings: hLULL1 lysate binding, 635 nm fluorescence, higher = more signal;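 further: probe is lysate of COS7 cells overexpressing human LULL1; score merges per-feature 667 nm fluorescence with signal-to-noise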
Torsin-1A-interacting protein 2 (Homo sapiens), sequence (Q8NFQ8 whole entry, looked up): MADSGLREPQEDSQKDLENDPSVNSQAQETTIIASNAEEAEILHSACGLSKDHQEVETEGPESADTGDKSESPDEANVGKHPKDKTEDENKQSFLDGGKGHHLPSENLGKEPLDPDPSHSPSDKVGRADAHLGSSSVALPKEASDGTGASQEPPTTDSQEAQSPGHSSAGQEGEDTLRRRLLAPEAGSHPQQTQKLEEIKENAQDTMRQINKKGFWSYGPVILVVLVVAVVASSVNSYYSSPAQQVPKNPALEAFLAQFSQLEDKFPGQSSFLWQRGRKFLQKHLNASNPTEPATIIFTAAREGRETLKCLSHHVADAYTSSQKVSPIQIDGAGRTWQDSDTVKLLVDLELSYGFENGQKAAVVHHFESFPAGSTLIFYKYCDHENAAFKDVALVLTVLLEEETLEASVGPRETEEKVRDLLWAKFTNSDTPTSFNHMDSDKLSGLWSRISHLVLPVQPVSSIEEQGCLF

[16] = E. coli growth modulation, two-sided OD650, primary screen, E. coli filamentation project, strain DRC41, 24 h (AID 1093); settings: OD650, 24 h, higher = more signal, called active from +8 up or from −8 down;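 further: MC1000 strain lacking acrAB efflux and sulA so SOS filamentation is blocked; test concentration not given here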
[17] = small-molecule microarray binders of probe aLefty2, primary screen, biochemical, biotinylated probe, 635/667 nm fluorescence (AID 1094); settings: higher = more signal;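 further: score merges spot fluorescence near 667 nm with spot signal-to-noise ratio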
[18] = tested on: Noggin (protein binding on small-molecule microarray); assay: Noggin binders on small-molecule microarray, primary screen, biochemical, 635/667 nm fluorescence (AID 1095); settings: 635 nm fluorescence, higher = more signal;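 further: score merges 667 nm feature fluorescence with signal to noise over triplicate slides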
[19] = target: Neurogenic locus notch homolog protein 3 (Homo sapiens) (UniProt Q9UM47); assay: NOTCH3 binders on small-molecule microarray, primary screen, biochemical, 635/667 nm fluorescence (AID 1096); settings: NOTCH3 binding, 635 nm fluorescence, higher = more signal
Neurogenic locus notch homolog protein 3 (Homo sapiens), sequence (Q9UM47 whole entry, looked up): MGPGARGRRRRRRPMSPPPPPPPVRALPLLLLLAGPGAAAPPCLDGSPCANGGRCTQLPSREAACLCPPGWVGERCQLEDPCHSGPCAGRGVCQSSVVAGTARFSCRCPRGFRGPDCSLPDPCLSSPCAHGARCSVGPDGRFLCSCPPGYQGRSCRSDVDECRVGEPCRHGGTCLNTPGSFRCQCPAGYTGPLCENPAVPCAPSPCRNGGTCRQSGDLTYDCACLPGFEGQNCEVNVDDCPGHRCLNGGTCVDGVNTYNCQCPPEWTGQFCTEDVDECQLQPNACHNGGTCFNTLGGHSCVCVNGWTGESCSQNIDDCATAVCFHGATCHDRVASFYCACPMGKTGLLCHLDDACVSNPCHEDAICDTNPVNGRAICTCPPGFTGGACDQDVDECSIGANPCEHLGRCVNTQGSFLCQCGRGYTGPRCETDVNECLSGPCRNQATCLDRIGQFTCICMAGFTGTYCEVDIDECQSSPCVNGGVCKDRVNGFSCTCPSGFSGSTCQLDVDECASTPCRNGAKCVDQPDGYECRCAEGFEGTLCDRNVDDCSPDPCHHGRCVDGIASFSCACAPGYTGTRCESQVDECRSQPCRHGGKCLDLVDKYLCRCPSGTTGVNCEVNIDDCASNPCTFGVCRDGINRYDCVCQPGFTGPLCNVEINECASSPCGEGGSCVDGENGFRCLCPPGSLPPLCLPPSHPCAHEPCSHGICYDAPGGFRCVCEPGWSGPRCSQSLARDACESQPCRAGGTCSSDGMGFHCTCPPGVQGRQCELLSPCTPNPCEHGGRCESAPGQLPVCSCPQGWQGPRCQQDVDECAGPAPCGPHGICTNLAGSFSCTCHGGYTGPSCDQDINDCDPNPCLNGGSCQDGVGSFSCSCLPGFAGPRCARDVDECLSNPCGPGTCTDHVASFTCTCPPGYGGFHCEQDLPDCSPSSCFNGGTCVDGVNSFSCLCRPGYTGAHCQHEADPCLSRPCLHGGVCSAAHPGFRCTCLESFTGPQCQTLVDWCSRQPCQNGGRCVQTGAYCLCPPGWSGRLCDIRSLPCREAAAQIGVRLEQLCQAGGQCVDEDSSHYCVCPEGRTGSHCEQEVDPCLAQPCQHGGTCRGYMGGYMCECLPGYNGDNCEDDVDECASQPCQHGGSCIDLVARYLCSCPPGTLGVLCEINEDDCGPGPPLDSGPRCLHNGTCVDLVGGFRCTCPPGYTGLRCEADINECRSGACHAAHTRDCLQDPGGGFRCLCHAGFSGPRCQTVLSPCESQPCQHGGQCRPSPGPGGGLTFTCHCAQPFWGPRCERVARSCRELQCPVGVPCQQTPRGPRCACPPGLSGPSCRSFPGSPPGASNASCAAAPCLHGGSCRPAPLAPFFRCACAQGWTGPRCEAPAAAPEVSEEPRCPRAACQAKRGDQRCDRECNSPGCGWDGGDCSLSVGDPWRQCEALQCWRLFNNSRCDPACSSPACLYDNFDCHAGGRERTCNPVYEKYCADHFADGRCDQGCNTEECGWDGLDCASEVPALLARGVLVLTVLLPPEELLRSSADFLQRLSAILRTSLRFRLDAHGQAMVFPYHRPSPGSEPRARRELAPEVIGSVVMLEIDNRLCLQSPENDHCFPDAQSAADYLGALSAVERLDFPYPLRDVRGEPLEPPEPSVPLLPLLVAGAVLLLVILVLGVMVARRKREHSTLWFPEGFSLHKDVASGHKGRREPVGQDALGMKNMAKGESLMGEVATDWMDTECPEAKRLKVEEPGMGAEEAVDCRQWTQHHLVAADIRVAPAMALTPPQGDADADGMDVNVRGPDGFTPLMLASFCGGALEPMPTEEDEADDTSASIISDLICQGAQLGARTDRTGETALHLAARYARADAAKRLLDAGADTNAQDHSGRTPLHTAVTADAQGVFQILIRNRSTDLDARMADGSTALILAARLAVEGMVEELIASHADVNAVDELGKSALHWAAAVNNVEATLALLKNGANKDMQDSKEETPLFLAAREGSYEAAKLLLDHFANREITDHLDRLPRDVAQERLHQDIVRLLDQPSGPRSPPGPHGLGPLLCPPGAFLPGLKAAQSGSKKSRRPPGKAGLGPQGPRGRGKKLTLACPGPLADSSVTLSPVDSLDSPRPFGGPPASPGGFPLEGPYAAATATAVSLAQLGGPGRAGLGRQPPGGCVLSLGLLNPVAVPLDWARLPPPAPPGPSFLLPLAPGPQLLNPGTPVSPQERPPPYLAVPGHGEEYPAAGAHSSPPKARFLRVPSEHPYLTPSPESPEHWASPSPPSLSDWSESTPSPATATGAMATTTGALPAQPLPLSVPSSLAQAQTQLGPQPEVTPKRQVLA

[20] = small-molecule microarray binders of probe aEGFR, primary screen, biochemical, biotinylated probe, 635/667 nm fluorescence (AID 1097); settings: higher = more signal;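 further: probe is a biotinylated anti-EGFR antibody binding compounds printed on slides; score combines fluorescence near 667 nm and signal to noise of each spot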

Structure (SMILES)	composite z-score [1]	composite z-score [2]	composite z-score [3]	composite z-score [4]	composite z-score [5]	composite z-score [6]	composite z-score [7]	z-score [8]	composite z-score [9]	composite z-score [10]	composite z-score [11]	z-score [12]	z-score [13]	z-score [14]	composite z-score [15]	z-score [16]	composite z-score [17]	composite z-score [18]	composite z-score [19]	composite z-score [20]
CC1(C)C2C=C(C(O)C3C=CC4C(=O)NC(=O)C4N3Nc3ccc(Cl)cc3Cl)C[C@@H]1C2 (stereo not given in full)	1.16	0.877	0.0474	0.519	1.59	1.5	0.867	-0.505 (inactive)	1.29	-0.104	0.804	-7.63 (inactive)	-6.77 (inactive)	0.722 (inactive)	1.33	-2.98 (inactive)	0.374	0.178	0.996	0.279
COC(=O)[C@@]1(Cc2ccc(OC)cc2)[C@H]2c3cc(C(=O)N(C)C)n(Cc4ccc(S(C)(=O)=O)cc4)c3C[C@H]2CN1C(=O)c1ccccc1	1.12	0.325	0.27	0.178	1.24	1.64	1.31	-1.49 (inactive)	1.46	0.296	-0.142	-3.22 (inactive)	-0.462 (inactive)	-0.154 (inactive)	3.4	0.0416 (inactive)	-0.264	0.715	1.11	0.0174
NC(=O)NCC#Cc1ccc2c(c1)[C@]1(C(=O)N2)[C@H](C(N)=O)[C@H]2C(=O)O[C@H](c3ccccc3)[C@H](c3ccccc3)N2[C@@H]1c1ccc(O)cc1	1.41	-0.0275	-0.0413	-0.166	-0.723	1.14	-0.22	-0.0861 (inactive)	0.752	1.15	0.317	-0.989 (inactive)	-0.434 (inactive)	-0.07 (inactive)	3.6	0.792 (inactive)	0.411	0.544	-0.382	-0.413
C=CCN1C(=O)[C@@]2(Cc3ccccc31)N=C(c1ccc(OCCCO)cc1)O[C@H]2c1ccccc1	1.12	0.282	0.0085	-0.112	1.01	1.24	1.23	-2.07 (inactive)	0.83	-0.144	1.54	-1.95 (inactive)	-6.68 (inactive)	2.77 (inactive)	3.12	1.44 (inactive)	0.352	0.638	1.11	0.122
COCCOC(=O)N1C(=O)[C@@]2(c3cc(C#CC4(O)CCCCCC4)ccc31)[C@H](c1ccc(OCCO)cc1)N1[C@H](c3ccccc3)[C@H](c3ccccc3)OC(=O)[C@H]1[C@@H]2C(=O)N1CCN(c2ncccn2)CC1	-0.407	0.485	-0.0242	0.612	1.03	1.09	0.966	-0.254 (inactive)	0.557	-0.0645	1.56	2.64 (inactive)	2.26 (inactive)	6.24 (inactive)	2.69	0.0846 (inactive)	-0.136	1.67	1.08	-0.108
C=CC[C@@]12N=C(c3ccc(OCCCO)cc3)O[C@@H]1c1ccccc1N(C)C2=O	0.463	0.233	0.128	0.638	0.8	1.38	1.31	1.72 (inactive)	0.593	0.0972	1.55	0.501 (inactive)	-5.65 (inactive)	0.432 (inactive)	2.93	0.671 (inactive)	0.246	1.75	0.997	0.0499
CN1C=C(C(=O)OCCS(C)(=O)=O)C(C(=O)OCCS(C)(=O)=O)=CC(c2ccc(CO)cc2)=CC1C1CC1 (stereo not given)	-0.0965	0.528	-0.0824	0.0351	-0.0701	1	1.27	0.849 (inactive)	-0.0993	-0.0994	0.522	0.243 (inactive)	-1.34 (inactive)	0.678 (inactive)	1.33	0.108 (inactive)	-0.22	0.425	0.415	-0.103
[N-]=[N+]=Nc1ccccc1[C@H]1OC(c2ccc(OCCCO)cc2)=N[C@@]1(CCS(=O)(=O)c1ccccc1)C(N)=O	1.5	0.449	0.0797	1.07	0.742	0.9	1.34	3.44 (inactive)	1.04	0.111	1.01	-0.268 (inactive)	-2.33 (inactive)	0.372 (inactive)	2.56	1.36 (inactive)	0.24	-0.194	0.42	0.401
C=C(COC)/C(=C/C[C@@H](OC(=O)c1ccncc1)c1ccc(CO)o1)c1cc(C(=O)OC)ccc1OC	-0.496	0.699	-0.0451	0.833	1.38	0.97	1.26	-1.38 (inactive)	0.458	-0.0994	1.53	0.102 (inactive)	-0.262 (inactive)	-0.127 (inactive)	2	0.564 (inactive)	-0.178	1.68	1.07	0.0878
O=C1O[C@H](c2ccccc2)[C@H](c2ccccc2)N2[C@H]1[C@@H](C(=O)N1CCCCCCC1)[C@]1(C(=O)Nc3ccc(C#CCCO)cc31)[C@H]2c1ccccc1OCCO	3.95	2.92	1.08	1.62	1.72	2.85	1.37	-0.851 (inactive)	3.77	4.26	1.55	2.09 (inactive)	-13.6 (active)	4.15 (inactive)	5.15	0.689 (inactive)	1.96	2.41	1.01	1.34

From PubChem BioAssay
